Measurements reported in PubChem BioAssay.
“And” between values parts separate entries of the source, which are not always exact repeats. Equal entries are not always repeated. The source made the active and inactive calls.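 Rule for the calls, unless noted: active = compound raises GLP1 secretion from the human gut endocrine cells, with no numeric limit stated; inactive = the rest.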

Experiments:
[1] = stimulators of nuclear beta-catenin in C2C12, primary screen, imaging, WNT3A-conditioned medium, mouse C2C12, NPC library (AID 1117326; in the data active = nuclear beta-catenin stimulation mostly above about 4.2%, no sharp cut-off; inactive = mostly below about 10%; note: reference of the scale not given here); conditions: stronger effect = higher value
[2] = stimulators of insulin release from INS-1E, primary screen, cell-based, 5 mM glucose, NPC library (AID 1117329;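 active = compound raises insulin release from rat beta cells at 5 mM glucose, no numeric limit stated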; note: reference of the scale not given here); conditions: rat INS-1E insulin secretion, at 10 µM, stronger effect = higher value
[3] = growth inhibition of GSK3B-pretreated HCT116 cells – cell-based, CellTiter-Glo, 0.2 to 20 µM (AID 1117336;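 active = compounds lowering colon cancer cell viability after pretreatment blocking the GSK3B kinase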); conditions: HCT116 viability after GSK3B inhibitor, at 20 µM, stronger effect = higher value
[4] = inhibition of endothelial tube formation, primary screen, imaging, VEGF stimulated, CD31 staining, tube area, NPC library (AID 1117340;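 active = compound that reduces growth-factor-driven endothelial tube area in a mixed cell culture, no cutoff stated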); conditions: VEGF-stimulated ADSC/ECFC co-culture, at 10 µM, stronger effect = higher value
[5] = glucagon-like peptide 1 release enhancers, primary assay, NCI-H716 cell line, NPC library (AID 1117341); conditions: NCI-H716 cells, at 10 µM, stronger effect = higher value; note: reference of the scale not given here
[6] = HCT116 colon cancer cell growth inhibition, primary screen, CellTiter-Glo luminescence, NPC library (AID 1117342;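 active = compounds that lower survival of HCT116 colon cancer cells in the luminescence readout, no numeric limit stated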); conditions: at 20 µM (top of the series)
[7] = CellTiter-Glo luminescent readout of SW480 viability loss, NPC library primary (AID 1117343;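 active = compounds that lower viability of the colon cancer cells in the luminescence readout, with no numeric limit stated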); conditions: CellTiter-Glo luminescence; at 20 µM (top of the series)
[8] = decreased DLD-1 cellular survival, CellTiter-Glo luminescent readout, NPC compound collection, primary HTS (AID 1117346;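 active = compounds that lower survival of DLD-1 colon cancer cells in the luminescence readout, no cutoff given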); conditions: DLD-1 viability, CellTiter-Glo luminescence; at 20 µM (top of the series)
[9] = sensitizers of A549 cells to miR-34 induction, primary screen, imaging, A549 dox-inducible miR-34, nuclei and caspase counts (AID 1347080;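 active = compounds whose cell count with miR-34 switched on is under 0.7 times the count with it off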); conditions: A549 miR-34 inducible, Hoechst nuclei count, 48 h
[10] = survival rescue of mitochondrial mutant cells in low glucose, primary screen, MELAS cybrids, Rieske KO mouse fibroblasts, CellTiter-Glo (AID 1508586;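 active = mean z-score across replicates of 1.96 or higher in either the MELAS or the Rieske mutant cell line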;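 note: z relative to plate mean and SD of compound and empty wells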)
[11] = molecular target: NAD(+) hydrolase SARM1 (Homo sapiens) (UniProt Q6SZW1); test: SARM1 TIR NADase inhibitors, cell lysate, NAD-Glo luminescence (AID 1508614;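 active = compound whose remaining NAD level is above about 45 nM, limit read from the data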;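 note: higher remaining NAD means stronger inhibition of SARM1 NADase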); conditions: SAM-TIR HEK293T lysate NADase, at 1 µM, stronger effect = higher value
NAD(+) hydrolase SARM1 (Homo sapiens), sequence (Q6SZW1 whole entry, looked up): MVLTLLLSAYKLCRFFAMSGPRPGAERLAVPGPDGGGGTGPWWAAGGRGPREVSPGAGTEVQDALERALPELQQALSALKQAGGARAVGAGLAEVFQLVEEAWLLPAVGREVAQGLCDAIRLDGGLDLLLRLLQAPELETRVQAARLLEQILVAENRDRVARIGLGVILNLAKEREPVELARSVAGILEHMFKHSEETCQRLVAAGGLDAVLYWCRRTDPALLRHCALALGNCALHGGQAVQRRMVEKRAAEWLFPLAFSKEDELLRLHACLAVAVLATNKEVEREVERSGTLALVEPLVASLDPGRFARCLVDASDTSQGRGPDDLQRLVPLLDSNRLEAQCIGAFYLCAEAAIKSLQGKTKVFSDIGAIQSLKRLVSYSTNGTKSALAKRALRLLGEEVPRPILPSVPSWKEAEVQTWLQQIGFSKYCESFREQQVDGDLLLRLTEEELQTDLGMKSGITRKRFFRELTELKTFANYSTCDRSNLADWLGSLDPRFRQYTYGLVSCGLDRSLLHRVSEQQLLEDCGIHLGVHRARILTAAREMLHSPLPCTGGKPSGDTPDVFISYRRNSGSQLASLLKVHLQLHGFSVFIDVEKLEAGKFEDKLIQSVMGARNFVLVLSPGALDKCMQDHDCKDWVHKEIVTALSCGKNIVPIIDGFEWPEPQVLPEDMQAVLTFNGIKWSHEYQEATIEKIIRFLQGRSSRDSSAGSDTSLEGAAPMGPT

[12] = liver-stage malaria parasite growth inhibition, primary screen, cell-based, HepG2, luciferase luminescence, HepG2 viability (AID 624349; in the data active = parasite load remaining mostly below about 12%, no sharp cut-off; inactive = mostly above about 10%;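 note: 100% = mean of DMSO negative control wells on the same plate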); conditions: P. berghei liver stage in HepG2, luciferase luminescence, concentration not given here; parasite load remaining: stronger effect = lower value; viability: measured here: HepG2 viability without parasites
[13] = hESC survival regulators, cell-based (AID 493140; call rule not given here;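 note: cells exposed to compounds for four days before counting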); conditions: human embryonic stem cell survival screen; stronger effect = higher value
[14] = stronger effect = lower value, cell number ratio, induced over uninduced
[15] = measured here: relative caspase fold change +Dox/-Dox
[16] = measured here: total cells with miR-34 induction, stronger effect = lower value
[17] = measured here: total cells without miR-34 induction
[18] = MELAS cybrid survival, CellTiter-Glo 48 h, stronger effect = higher value
[19] = Rieske KO mouse fibroblast survival, CellTiter-Glo 72 h

| SMILES | nuclear beta-catenin stimulation ([1]; at 10 µM) | nuclear beta-catenin stimulation ([1]; stimulation, at 2 µM) [%] | insulin secretion stimulation [2] | viability decrease [3] | tube area decrease [4] | GLP1 secretion stimulation [5] | inhibition of viability [6] | viability decrease (inhibition) [7] | viability decrease (inhibition) [8] | fold change [9, 14] | fold change [9, 15] | cell count [9, 16] | cell count [9, 17] | z-score [10, 18] | z-score [10, 19] | remaining NAD [11] | parasite load remaining [12] | viability [12] | survival [13] | fold change ([9]; stronger effect = lower value) |
| --- | --- | --- | --- | --- | --- | --- | --- | --- | --- | --- | --- | --- | --- | --- | --- | --- | --- | --- | --- | --- |
| Clc1cccc(SC2CCNCC2)n1 | 1% (inactive) | 2 | 4.8% (inactive) | -32% (inactive) | 5.5% (inactive) | 0.9% (inactive) | 11.5% (inactive) | 17.2% (inactive) | -11.3% (inactive) | 1.01 (inactive) | 0.88 | 8450 | 8400 |  |  |  |  |  |  |  |
| CCCCCCCCCCCC[N+](C)(C)CCOc1ccccc1 | 20.4% (inactive) | 0.6 | 5.9% (inactive) | 110% (active) | 111% (active) | 67% (active) | 112% (active) | 134% (active) | 101% (active) | 0.988 (inactive) | 0.958 | 6790 | 6870 | -0.488 (inactive) | -0.197 |  |  |  |  |  |
| COC(C)(C)CCCC(C)C/C=C/C(C)=C/C(=O)OC(C)C (configuration not stated) | 2% (inactive) | 1 | 1.35% (inactive) | 30.9% (inactive) | 2.7% (inactive) | 3.9% (inactive) | 42% (inactive) | 9.6% (inactive) | 17.2% (inactive) |  |  |  |  |  |  | 10 nM (inactive) |  |  |  |  |
| O=C1OC2(c3cc(Br)c(O)cc3Oc3c2cc(Br)c(O)[c]3[Hg])c2ccccc21 (configuration not stated) | 57.5% (active) | 3.4 | 7.2% (inactive) | 77.7% (active) | -234% (inactive) | -1.4% (inactive) | 52.1% (active) | 11.7% (inactive) | 38.2% (inactive) | 0.885 (inactive) | 1.08 | 9490 | 10700 | -0.831 (inactive) | 0.0245 |  | 65.8% (inactive) | 84.8% |  |  |
| O=C(NCNC(=O)NC1C(=O)NC(=O)N1CO)NC1C(=O)NC(=O)N1CO (configuration not stated) | -1.7% (inactive) | 0.2 | 1.2% (inactive) | -3.4% (inactive) | -8.4% (inactive) | -0.8% (inactive) | -1.8% (inactive) | 3.1% (inactive) | 8.4% (inactive) |  | 0.72 | 9340 | 10200 | 0.818 (inactive) | 0.0717 |  | 92.1% (inactive) | 79.2% | 33.2 (inactive) | 0.914 (inactive) |
| Cc1cccc(Cc2cnc[nH]2)c1C | 7.4% (inactive) | 8.1 | 0.4% (inactive) | -41.9% (inactive) | 15.5% (inactive) | 4.1% (inactive) | 4.37% (inactive) | -5.1% (inactive) | -9.9% (inactive) |  | 0.529 | 7080 | 7310 | 0.317 (inactive) | -0.228 |  |  |  |  | 0.969 (inactive) |
| Clc1ccc(CCC(Cn2ccnc2)Sc2c(Cl)cccc2Cl)cc1 (configuration not stated) | 15.6% (inactive) | 4.3 | -0.2% (inactive) | 101% (active) | 109% (active) | 20.8% (active) | 101% (active) | 123% (active) | 103% (active) |  | 0.807 and 1.54 and 0.572 | 5090 and 6860 and 7040 | 5260 and 8350 and 7940 | 0.075 (inactive) and -0.442 (inactive) | -0.608 and 0.109 |  | 5.94% (inactive) and 63.9% (inactive) | 103% and 82.5% | 15 (inactive) | 0.969 (inactive) and 0.821 (inactive) and 0.887 (inactive) |
| C[C@]12CCC(=O)C=C1CC[C@@H]1[C@@H]2CC[C@]2(C)C(=O)CC[C@@H]12 | -0.1% (inactive) | -1.6 | 2.4% (inactive) | 64.9% (active) | -7% (inactive) | -2.7% (inactive) | 68.5% (active) | 23.5% (inactive) | 45.9% (inactive) |  |  |  |  |  |  |  |  |  |  |  |
| NCc1cccnc1 | 0.8% (inactive) | 1.2 | -1.3% (inactive) | 16.9% (inactive) | -11.1% (inactive) | 0% (inactive) | -22.4% (active) | 1.8% (inactive) | -13.1% (inactive) |  | 0.915 | 7820 | 9010 |  |  | 10 nM (inactive) |  |  |  | 0.867 (inactive) |
| CCOP(=S)(OCC)SCSc1ccc(Cl)cc1 | 1.3% (inactive) | -1.3 | -1.15% (inactive) |  |  | -0.9% (inactive) |  |  |  |  |  |  |  |  |  |  |  |  |  |  |
| CCCCCCC(=O)CCCCCC/C=C/C[C@@H](O)[C@H](O)[C@@](N)(CO)C(=O)O | -0.4% (inactive) | 1.7 | 1.7% (inactive) | -39.7% (inactive) | -16.8% (inactive) | -2.8% (inactive) | -29.4% (inactive) | 31.4% (inactive) | 9.9% (inactive) | 0.991 (inactive) | 0.843 | 5220 | 5270 |  |  |  |  |  |  |  |
| CCN[C@@H](C)Cc1cccc(C(F)(F)F)c1 | 3% (inactive) | 2.2 | 8.8% (inactive) | -3.65% (inactive) | 29.2% (active) | 1.3% (inactive) | -3.9% (inactive) | 17.9% (inactive) | -6.6% (inactive) |  |  |  |  | -1.11 (inactive) | 0.177 |  |  |  |  |  |
